# In the supplement of paper PMC11417369:
# Whole data set: some 25,000 sequences, median “ln(normalized median fluorescence intensity)” near 9.7, cut for the highest 2% near 11. For the sample, the highest values were picked, then their nearest neighbours and some sequences at random.
# Tested on: PfAP2-HC AP2 domain (GST-tagged)
# Experiment: gcPBM binding intensity (ln(normalized median fluorescence intensity)); higher = stronger DNA binding
# Procedure, shortened: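 The highest Masliner-normalised natural-log median intensity across replicate spots of either probe orientation is reported as binding intensity. GST-tagged P. falciparum DNA-binding domains expressed in E. coli were applied for 1 h to an Agilent 4 × 180k array of primer-extended double-stranded 36-bp intergenic genomic probes plus negative controls, and bound protein was detected with Alexa488 anti-GST antibody and scanned at 488 nm.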
row,Sequence,gcPBM binding intensity (ln)
1,AAGGTGGAAACAATTACACACACACTAATAAAAAAA [CACACA_site9051],10.8
2,TATTTATTAAAACACACACACACACCCACAAAATAA [CACACA_site241],10.5
3,AAAATACACGCATACACACACACACCCACCCATATA [CACACA_site639],11.5
4,AGCAGACACCAACACACACACATATATATATATATA [CACACA_site337],10.5
5,TATCCATATTTGTTCACACACACACCGATTTATATA [CACACA_site5888],10.2
6,ATAATCCTTAGACACACACACACACGAATAAATAAA [CACACA_site6364],11.3
7,GAATATGTTAACATTTGTACATAAAATTTTTTACAA [XGTACX_site2444],9.49
8,GGTTCATAATATGGTTGTACATAAATATATATATAT [XGTACX_site7583],9.86
9,TTTTAAAGAAAATATTTTATCATTATTTTTTGTACT [CACACA_negctrl_site1648],9.57
10,TTTTTTTTTTTTTTTTTTTGATTCTTATAAAAATTT [GTGCAC_negctrl_site240],8.56
11,AATGATCATAAATACACACACACAAAAAAAAAAAAA [CACACA_site6072],10.3
12,ATAGAATAAATTTTGTCATTTATTCCTTATATATAA [GTGCAC_negctrl_site227],9.56
13,TTTTTTTTTTTTGTAGTGCAAATTAAAAATATATGT,9.39
14,AAAAAAACAACATGCACACGCACACCCAAAAAAAGC [CACACA_site72],10.7
15,ACTTACCCATTTATTACACACATAAAGGAAAATTTT [CACACA_site4873],9.88
16,AAAAAAAAAAGACACACACACATATTTATTTATATA [CACACA_site6484],10.4
17,TAATTTTTTTTTTTTTTTTTTGTACTTCATTTTTAT [CACACA_negctrl_site1395],9.58
18,ATGATTATACAAAATATACACACGTGGACACAAATA [CACACA_site8304],10.3
19,TATAAATACATCCTATACTTCTCTTTTACAGTTTTA [CACACA_negctrl_site1283],9.62
20,ATATTAAAGATATATACACACATATTTATAAATATA [CACACA_site7127],9.78
21,TCAAAGCACACATACACACACATATAGATTTATATA [CACACA_site6272],10.2
22,AAAATTCATAAATACACACACGCACATATATATATA [CACACA_site4227],10.2
23,TAACAATATCTAGATACACACACATATCTCTCAATC [CACACA_site8122],10.4
24,CACACGCACGGACACACACACATATAAAATCTATAT [CACACA_site6428],11.1

row,Sequence,gcPBM binding intensity (ln)
1,TATAAAACACACACACATATATATATATATTTATAT [TGCATGCA_negctrl_site48],11.2
2,AAAAAATTAACCGTAACACACACACCGATATATATA [CACACA_site9312],10.5
3,TATATTATTCATTAAGCACACATTATTTTTATAATA [CACACA_site6056],9.69
4,TTAATACCCAGACACACACACACAAAATAAAATACA [CACACA_site7968],11
5,ATTAGGATATATTAAAGTACTAATATAATACATTTT [XGTACX_site7386],9.55
6,AAAAAAAAAAAAAACACACACACACCCAAATATATA [CACACA_site1169],11.3
7,ATAATCCACAAGCACACACACACACCCATATATATA [CACACA_site1268],10.6
8,TAAAAAAAAAAAAAAACACACATATAAATATTTATA [CACACA_site6702],9.61
9,CACAAAAATAAACACACACACATATATATATATATA [CACACA_site4704],10.4
10,TATTAAATTATATAGACACACATTATATATATATAT [CACACA_site4345],9.78
11,ATCAAGCACCAACACACACACACACCCCCACCCACA [CACACA_site370],11.3
12,ATTAATAAATAAATGACACACACACCCACAAAAAAA [CACACA_site8839],11.3
13,AAAAAAAAAAAAAAAACACACATACACGCACGCACA [CACACA_site7569],10.8
14,TACCCACTAAAATACACACACACACCCACATATATA [CACACA_site6141],10.4
15,AAAAAAAAAAAAAAAACACACATATATATATATATA [CACACA_site2436],10.4
16,CATTTACATGCCAACATGCACTGAACAATCTTTATA [GTGCAC_site9797],9.68
17,ATTCAATAAACGTATTGTACAAAAGAACGATATATT [XGTACX_site2533],9.78
18,AATAAATTGAAACACACACACACATATATATATATA [CACACA_site848],11.2
19,TGTATCCATATTTGTTCACACACACCCATATTTATA [CACACA_site9190],10.4
20,AAGGAAAAACCATTCGCACACACACCGAATATATAA [CACACA_site8403],10.2
21,TTATATATTTTTATGTGTACTTATATATATATATAT [XGTACX_site6211],9.77
22,TTTTTTTTTTTTACATGTACTTATTTTAAATATAAA [XGTACX_site805],9.71
23,ATCAACATTATGTTTAGTACTTAGTGAATTGTTAAT [XGTACX_site4913],9.65
24,TATATACACAAACACACACACACATACACCCACATA [CACACA_site8504],10.8

row,Sequence,gcPBM binding intensity (ln)
1,AATACACCCAGACACACACACAAAAAAAAAAAAAAA [CACACA_site513],10.1
2,ATTCATTCATATGTTACACACACACGCCCACATAAA [CACACA_site7513],10.6
3,AGGATATATAAGTATACACACATATTTATATTTATA [CACACA_site6239],9.75
4,AATATATATAAATAAACACACACAAATATAATAAAA [CACACA_site9176],10.8
5,ACTAAAAAAATAAACACACAGATTTATATAATATAT [CACACA_site4884],9.83
6,TACTTACCAAAATACACACACACACTAGATATATAA [CACACA_site5096],11.3
7,GCCAAAAGGATATGCACACACACACCCATATATATA [CACACA_site2198],10.6
8,TAAATATATGCATATACACACAACAAAAAAATATAT [CACACA_site2341],10.1
9,GTATAATTGGAAATTACACACCTTAGAATGTAACAT [CACACA_site4059],9.68
10,TATGGTAAATACAACACACACACATATGTATTTATA [CACACA_site4666],10.3
11,TACATACATACATACACACACACATATATATATATA [CACACA_site42],10.2
12,ATAAAAAAAAGAAAAACACACACATATATATATATA [CACACA_site8243],10.4
13,AGCACAGACGGACACACACACACACCCACAGACACA [CACACA_site4358],11.4
14,CACGCACGCACATACACACACATACACATATAAATA [CACACA_site6907],10.1
15,AAAAGGAACAGACACACACACATATATAAATATGTA [CACACA_site7656],10.5
16,AAAAATTCCAGACACACACACACATATAAATAAATA [CACACA_site1232],11.1
17,CACCCCCACAGACACACACACACACCCATATATATA [CACACA_site364],10.6
18,GTTGTTATATAAAATTGTACATAAAAAACAAAATAT [XGTACX_site5313],9.66
19,AATACAATTTTTAACACACACACAATAATACAGATA [CACACA_site4823],11.2
20,TACACAAACAGACACACACACACACGCGCACAAAAA [CACACA_site7192],11
21,TTGAGAAAAATTAATGGTACACATATTATAAGTATA [XGTACX_site6539],9.7
22,CACACCCACAGACACACACACACATATATAATATAT [CACACA_site594],11.4
23,CTTTGTGTTAAAAGTAGTACACCAAAAATATGACTT [XGTACX_site622],9.55
24,ATAATATATATTAATACACACACACCGATATATATA [CACACA_site9261],10.4

row,Sequence,gcPBM binding intensity (ln)
1,ATTACTAAAAAATATAAACACACATATATTTTACAT [CACACA_site8633],9.88
2,CACCCACACCAACACACACACATATATAATATATAT [CACACA_site595],10.6
3,AATATTGTTCACAAGGTGCTTTTTATTCATACTAAT,9.8
4,ATTATTTACCACAACACACAAATATTTACCAATCAT [CACACA_site5472],10.5
5,TACGCGAAATGAATATGTACATATATGAGGGCATAT [XGTACX_site4293],9.75
6,GATACAGATGGACACACACACATACATAAATACATA [CACACA_site5833],11.3
7,ATTTATTTTTTACATTGTACATATTTATTCCTTTTA [XGTACX_site8028],9.95
8,CATTATAAGAAACACACACACATATATATATATATA [CACACA_site1051],10.1
9,ATTAAATAAAAAAACACACACATATATACCTATATA [CACACA_site5837],11
10,TATACAGATGGACACACACACATAAATAAATATATA [CACACA_site4863],10.4
11,ATATATCTATATGTGTGTACATATAAGTATTTATAT [XGTACX_site5333],9.87
12,TAAATACAGACATATACACACATATATATATATATA [CACACA_site4382],9.75
13,AAAAAAAAAAAAAAATGTACAAAAATTACTATAAAA [XGTACX_site7683],9.48
14,TACACAAGAAAATTCACACACACACCCATATATATA [CACACA_site3879],10.7
15,ATATATACCTAAGACACACACATATAGATTTATATA [CACACA_site6498],10.4
16,AAAAAACATACATACACACACATAAATATATATATT [CACACA_site2699],10.4
17,AATATGTTTTGTTAGGTTGGTGTTGGTAGAATGTTT [CACACA_negctrl_site1563],9.85
18,ACATACATACCCCCACGTACGTACCGAAACACCACC [XGTACX_site1982],9.84
19,TCTTTTTAAATATATACACACCGTGTCTACAGATAC [CACACA_site5784],9.88
20,AAAAAAAAAAAAAACACACACACACGCATACACATA [CACACA_site7364],10.7
21,TACACGTTCTACATTTGTACTTAATTTATACATAAG [XGTACX_site1579],9.79
22,AACGAAGCATAAAATGTTATGTATATATATAAATAT [TGCATGCA_negctrl_site304],9.79
23,AAAACACGCGGACACACACACACACGCCCACATATA [CACACA_site7105],10.6
24,ATCAAAAGAAAACACACACACATACAGATATATATA [CACACA_site5974],11.2
